From ChEMBL document CHEMBL4513216, “Probing the Open Global Health Chemical Diversity Library for Multistage-Active Starting Points for Next-Generation Antimalarials” (ACS Infect Dis, 2020)
The campaign covered roughly 69,000 compounds. About 8,600 (12%) showed an effect of 50% or more. The sample holds strong results, similar compounds and a random draw of the others, so the mix is not that of the screen.

test system: Plasmodium berghei; experiment: Screen against P. berghei liver stage (PbLuc), transformed with Luciferase, at 10uM; format: functional, HepG2; settings: tested at 10 uM

Structure (SMILES)	INHIBITION
Cc1nnc(CN(C)CC2CCCCC2)o1	27.5%
c1ccc(C(CNc2ncccn2)N2CCOCC2)nc1 (centres undefined)	3.48%
O=C(c1ncccn1)N1C[C@@H]2COC[C@]2(COc2cccnc2)C1	46.6%
c1cc(CNc2ncc(-c3cnccn3)c([C@@H]3CCCO3)n2)ccn1	5.34%
Cc1cccc(Nc2noc3c2CN(C(=O)c2ccn(C)n2)CC3)c1C	-14.225%
CCCn1ncc(C(=O)N(CCOC)Cc2c(C)nn(CC)c2C)c1C	-89.3%
CCn1ncc2c1C(COC)CN(S(=O)(=O)N(C)C)C2 (centres undefined)	10%
CCCC1(NC(=O)C(c2ccc(F)cc2)N(C)C)CC1 (centres undefined)	53.6%
Cc1nc(NC(=O)c2c(-n3cnnn3)sc3c2CCCC3)sc1C	93.7%
Cc1cc(C(=O)N2CC[C@]3(C[C@@H](OCc4ccccn4)CO3)C2)c(C)o1	43.9%
COc1cc(NC(=O)C2CC(=O)N(c3cccc(Br)c3)C2)ncn1 (centres undefined)	63.8%
CC(=O)c1cc(C(=O)N2CCC3(CC2)Nc2ccccc2NC3=O)cs1	20.3%
CNc1cc(C2CN(C(=O)c3ccn(C)n3)CCO2)nc(C)n1 (centres undefined)	-29%
O=C(N1CCOCC1)[C@@]12CCO[C@@H]1CCN(CCN1CCCCC1)C2	-22.9%
CC(=O)N1CCOCC2(CN(Cc3ccc(C)o3)CCO2)C1 (centres undefined)	26.7%
c1cnc2nc(N3CCCC3c3nnc4n3CCCCC4)ccc2n1 (centres undefined)	58.7%
COCCCN(Cc1ccccc1Cl)C1CCS(=O)(=O)C1 (centres undefined)	33.4%
NC(=O)c1nc(-c2ccc(Cl)cc2Cl)oc1N	-63.4%
Cn1ccc(C(=O)N2CCC(c3cc(CCO)n(C)n3)C2)n1 (centres undefined)	-3.94%
COC[C@@]12CCO[C@@H]1CCN(C(=O)c1ccc(F)c(F)c1)C2	-30.6%
CC(C)c1nnc(NC(=O)NC2CCN(Cc3ccccc3)C2)s1 (centres undefined)	-15.05%
Cn1ncc(N2CCOC(CCNC(=O)N3CCCCC3)C2)cc1=O (centres undefined)	47.4%
CNC(=O)CCN(C)CC1(c2ccc(Br)cc2)CC1	-0.532%
Cc1ccc2cccc(Oc3nc(C)c(C(=O)O)s3)c2n1	12.7%
Cc1ccc(OCCC(=O)N(C)CC(=O)Nc2cc(C)on2)c(C)c1	52.2%
COc1ccc2c(c1)nc1n2[C@@H](CNCc2ccccc2)COC1	43.1%
Clc1ccc(-c2nc(CN3CCCC3Cn3cncn3)co2)cc1 (centres undefined)	-24.2%

Structure (SMILES)	INHIBITION
Cc1nc(C)c(CCNC(Cc2ccncc2)C(F)(F)F)s1 (centres undefined)	48.5%
CCN(C)C[C@@H]1CN(S(=O)(=O)c2cccc(C#N)c2)C[C@@H]1CO	36.2%
O=C(NC[C@H]1OC[C@@H](NC2CCC2)[C@@H]1O)Nc1ccccc1	41.9%
Cc1ccccc1Oc1ncccc1CNS(C)(=O)=O	0.139%
Cc1nc(C)c(CCNc2ccc(S(N)(=O)=O)cc2C#N)s1	49.9%
CN1CCC(N(C)CCC(=O)N2CCC(Cc3ccc(F)cc3)CC2)C1 (centres undefined)	66.4%
CCN(CC)C(=O)CNS(=O)(=O)c1cc(Br)ccc1F	23%
CN(Cc1cncnc1)[C@@H]1CN(C(=O)c2ccco2)[C@@H]2CCCO[C@H]12	26.7%
Cn1ccnc1CN1CCCC1Cn1cccn1 (centres undefined)	-14%
O=C(Cc1cccnc1)NCCSc1ccccc1F	-11.6%
CCC(=O)N1CCC(Cc2ccccc2-c2ccccc2)(C(N)=O)C1 (centres undefined)	36.4%
NC(=O)NC(=O)CCSCc1cc(F)cc2cccnc12	-28.9%
COc1ccc(CCc2nnc(NC(=O)C3CC34CCC4)s2)cc1OC (centres undefined)	4.32%
Cc1nc(CN2CCCC(N(C)Cc3cnn(C)c3)C2)no1 (centres undefined)	5.48%
Cc1ncc(CN2CCCC2c2ccc(C(=O)NCc3ccoc3)s2)s1 (centres undefined)	37.4%
CC[C@H]1CN(C(=O)c2cccc(-n3cnnc3)n2)CC[C@@]1(C)O	-0.71%
CN(C)C(=O)CN1C[C@H]2CC[C@@H](C1)N(Cc1ccccc1C#N)C2	41.5%
O=S(=O)(Cc1ccc(F)cc1)NCc1nnc2n1CCC2	68.9%
CN1CCN(Cc2cnc3n2CCN(Cc2cccs2)C3)CC1	30.7%
Cc1ccc(NC2CCN(C(=O)CCOCC(F)(F)F)CC2)nn1	33.3%
COCc1cc(N2CCc3onc(-c4cccc(OC)c4)c3C2)ncn1	82.2%
CCO[C@H]1CO[C@@]2(CCCN(S(=O)(=O)c3ccccc3)C2)C1	23.9%
O=C(O)[C@@H]1CN(C(=O)CCC(F)(F)F)C[C@H]1c1ccncc1	11.6%
Cc1cnccc1CN(C)Cc1c[nH]nc1-c1ccc(F)cc1F	18.6%
CC(C)(C)c1ncc(C(=O)NCCSc2ccccn2)c(O)n1	69.1%
CCN1C(=O)CCCC12CCCN(C(=O)c1cnccn1)C2 (centres undefined)	27.4%
OCc1ccc(Cl)c(NCc2cccnc2)c1	3.16%
